Measurements as given in the supplement of paper PMC9694430.
Structures can show the parent of a compound that is named as a salt.
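Also: purified Escherichia coli-expressed rice kinase domain construct.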

The molecules below were run on LOC_OS04G35114-cb001 (assay: thermal shift delta Tm vs DMSO control; higher = stronger stabilization (binding)). Conditions: 12.5 µM; protein concentration 2 µM.
How it was run: (§1)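 Heating from 25°C to 95°C at 0.05°C/s, fluorescence was recorded for 19.5 μl wells of 2 μM E. coli-expressed, purified rice kinase domain in 100 mM potassium phosphate pH 7.5, 150 mM NaCl, 10% glycerol and 5 × SYPRO Orange with compound in DMSO. Boltzmann fits gave melting temperatures for this differential scanning fluorimetry assay. The shift reported is the mean of three replicates against the DMSO-only protein.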
`Cc1cc(NC(=O)c2cccc(NC(=O)/C=C/CN(C)C)c2)ccc1Nc1nccc(-c2cccnc2)n1` was tested, and the “thermal shift delta Tm” value was 1.79 °C.
In the case of `Nc1nccc(Oc2ccc(NC(=O)c3c[nH]cc(-c4ccc(F)cc4)c3=O)cc2F)c1Cl`, the “thermal shift delta Tm” value is reported as 0.58 °C.
With `COc1ccc(/C=C/C(=O)C2(C(=O)/C=C/c3ccc(OC)c(OC)c3)CCCCC2)cc1OC` the “thermal shift delta Tm” value was 0.96 °C.
`CC(C)CC(=O)Nc1n[nH]c2c1CN(C(=O)C1CCN(C)CC1)C2(C)C` was tested, and the “thermal shift delta Tm” value was 0.47 °C.

Each molecule was assayed on T1, LOC_OS04G38480-cb003 in the same assay as above. Conditions: 12.5 µM; protein concentration 2 µM.
T1 sequence (whole entry): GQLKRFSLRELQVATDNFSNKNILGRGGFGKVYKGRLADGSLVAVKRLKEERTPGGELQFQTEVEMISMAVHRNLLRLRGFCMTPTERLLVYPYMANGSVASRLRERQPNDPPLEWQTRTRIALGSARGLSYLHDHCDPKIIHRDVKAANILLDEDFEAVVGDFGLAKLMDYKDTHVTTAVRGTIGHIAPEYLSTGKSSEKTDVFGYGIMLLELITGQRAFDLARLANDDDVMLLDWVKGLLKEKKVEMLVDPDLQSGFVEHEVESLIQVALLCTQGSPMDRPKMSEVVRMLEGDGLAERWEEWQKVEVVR
How it was run: as §1
With `CCn1c(=O)c(-c2ccc(-c3cncs3)cc2Cl)cc2cnc(Nc3ccc(N4CCN(C)CC4)cc3)nc21` the “thermal shift delta Tm” value was 0.15 °C.
With `CNC(=O)c1cccc(-c2ccc3c(N4CCOC[C@@H]4C)nc(N4CCOC[C@@H]4C)nc3n2)c1` [Vistusertib (AZD2014)] the “thermal shift delta Tm” value was 0.96 °C.
In the case of `CC(C)S(=O)(=O)c1ccc2nccc(Nc3ccc4scnc4c3)c2c1`, the “thermal shift delta Tm” value is reported as 2.44 °C.
In the case of `Cn1cc(-c2ccc3ncc(Cc4ccc5ncccc5c4)n3n2)cn1`, the “thermal shift delta Tm” value is reported as 1.45 °C.
`N#Cc1ccc2ncnc(NCCc3ccccc3)c2c1` [Senexin A] was tested, and the “thermal shift delta Tm” value was 1.69 °C.
`O=C1NC(=O)/C(=C/c2ccc3nccc(-c4ccncc4)c3c2)S1` was tested, and the “thermal shift delta Tm” value was 1.96 °C.
In the case of `Cn1cnc2c(F)c(Nc3ccc(Br)cc3F)c(C(=O)NOCCO)cc21`, the “thermal shift delta Tm” value is reported as 1.48 °C.
`Cc1cc(Nc2ncc(Cl)c(Nc3ccccc3S(=O)(=O)C(C)C)n2)c(OC(C)C)cc1C1CCNCC1` [Ceritinib (LDK378)] was tested, and the “thermal shift delta Tm” value was 1 °C.
For `Cc1nc2ccc(-n3ncc(C(=O)c4cc5ccccc5[nH]4)c3N)cc2[nH]1`, the “thermal shift delta Tm” value was 0.93 °C.
For `C=C[C@@](C)(/C=C/c1ccc(O)cc1)CCC=C(C)C` [Bakuchiol], the “thermal shift delta Tm” value was 0.81 °C.
With `C=CC(=O)Nc1cccc(Nc2nc(Nc3ccc(N4CCN(C(C)=O)CC4)cc3OC)ncc2C(F)(F)F)c1` [Rociletinib (CO-1686, AVL-301)] the “thermal shift delta Tm” value was 0.94 °C.
In the case of `CCCS(=O)(=O)Nc1ccc(F)c(C(=O)c2c[nH]c3ncc(-c4ccc(Cl)cc4)cc23)c1F` [Vemurafenib (PLX4032, RG7204)], the “thermal shift delta Tm” value is reported as 4.49 °C.
With `COc1cc(OC)c(C=C2C(=O)Nc3ccccc32)c(OC)c1` the “thermal shift delta Tm” value was 0.58 °C.
In the case of `CCN(CC)CCCC(C)Nc1nc(C)cc(Nc2ccc3nc(C)cc(N)c3c2)n1` (configuration not stated), the “thermal shift delta Tm” value is reported as 0.87 °C.
With `CN1CC(O)C2=C/C(=N/NC(N)=O)C(=O)C=C21` (configuration not stated) [Carbazochrome] the “thermal shift delta Tm” value was 0.38 °C.
In the case of `Cc1cc(Nc2cc(N3CCN(C)CC3)nc(/C=C/c3ccccc3)n2)n[nH]1`, the “thermal shift delta Tm” value is reported as 1.95 °C.
For `Cc1ccc(NC(=O)Nc2cc(C(F)(F)F)ccc2F)cc1Nc1ccc2c(c1)NC(=O)/C2=C\c1ccc[nH]1`, the “thermal shift delta Tm” value was -1.28 °C.
With `CO[C@H]1C[C@@H]2CC[C@@H](C)[C@@](O)(O2)C(=O)C(=O)N2CCCC[C@H]2C(=O)O[C@H]([C@H](C)C[C@@H]2CC[C@@H](O)[C@H](OC)C2)CC(=O)[C@H](C)/C=C(\C)[C@@H](O)[C@@H](OC)C(=O)[C@H](C)C[C@H](C)/C=C/C=C/C=C/1C` [Rapamycin (Sirolimus)] the “thermal shift delta Tm” value was 1.63 °C.
With `C[S+]([O-])c1ccc(-c2nc(-c3ccc(F)cc3)c(-c3ccncc3)[nH]2)cc1` (configuration not stated) the “thermal shift delta Tm” value was 1.26 °C.
`CO[C@H]1CC[C@H](N2C(=O)CNc3ncc(-c4ccc(C(C)(C)O)nc4)nc32)CC1` was tested, and the “thermal shift delta Tm” value was 1.62 °C.
In the case of `O=C(Nc1ccccc1C(=O)NC1CCCCNC1=O)c1cc2ccccc2s1` (configuration not stated), the “thermal shift delta Tm” value is reported as 1.47 °C.
For `CCN1CCN(Cc2ccc(-c3cc4c(N[C@H](C)c5ccccc5)ncnc4[nH]3)cc2)CC1`, the “thermal shift delta Tm” value was 1.7 °C.
With `Cc1cnc(NC(=O)Nc2cc(Br)c(C)cc2OC[C@@H]2CNCCO2)cn1` the “thermal shift delta Tm” value was 0.59 °C.
With `Cc1ccc(NC(=O)c2ccc(CN3CCN(C)CC3)cc2)cc1Nc1nccc(-c2cccnc2)n1` [Imatinib Mesylate (STI571)] the “thermal shift delta Tm” value was 0.34 °C.
`NC(=O)c1ccc(N(C(N)=O)c2c(F)cccc2F)nc1-c1ccc(F)cc1F` was tested, and the “thermal shift delta Tm” value was -0.04 °C.
For `Cc1nc(-c2cn3c(n2)-c2ccc(-c4cnn(C(C)(C)C(N)=O)c4)cc2OCC3)n(C(C)C)n1` [Taselisib (GDC 0032)], the “thermal shift delta Tm” value was 0.83 °C.
`COc1cc(N2CCC(N(C)C)CC2)ccc1Nc1ncc(Cl)c(Nc2ccccc2P(C)(C)=O)n1` was tested, and the “thermal shift delta Tm” value was 3.65 °C.
`COc1cc2c(Nc3ccc(NC(=O)c4ccccc4)cc3)ncnc2cc1OCCCN1CCOCC1` was tested, and the “thermal shift delta Tm” value was 0.65 °C.
For `CNC(=O)c1cc(Oc2ccc(NC(=O)Nc3cc(C(C)(C)C)nn3-c3ccc4ncccc4c3)c(F)c2)ccn1` [Rebastinib (DCC-2036)], the “thermal shift delta Tm” value was 2.8 °C.
`CC(C)(CO)n1cc(C(=O)c2cncc(NC(=O)Cc3ccc(Cl)cn3)c2)c2cnc(N)nc21` was tested, and the “thermal shift delta Tm” value was 1.37 °C.
For `CS(=O)(=O)N1CCN(Cc2cc3nc(-c4cccc5[nH]ncc45)nc(N4CCOCC4)c3s2)CC1` [Pictilisib (GDC-0941)], the “thermal shift delta Tm” value was -0.11 °C.
With `C[C@@H]1COC(Nc2ccc3ncnc(Nc4ccc(OCc5nccs5)c(Cl)c4)c3c2)=N1` [Varlitinib] the “thermal shift delta Tm” value was 1.56 °C.
For `COc1cc(Nc2ncc(F)c(Nc3ccc4c(n3)NC(=O)C(C)(C)O4)n2)cc(OC)c1OC`, the “thermal shift delta Tm” value was 4.12 °C.
In the case of `CC(C)n1nc(-c2ccc3oc(N)nc3c2)c2c(N)ncnc21`, the “thermal shift delta Tm” value is reported as 0.87 °C.
With `Cc1cc(NC(=O)c2cccc(NC(=O)/C=C/CN(C)C)c2)ccc1Nc1nccc(-c2cccnc2)n1` the “thermal shift delta Tm” value was 1.17 °C.
In the case of `Nc1nccc(Oc2ccc(NC(=O)c3c[nH]cc(-c4ccc(F)cc4)c3=O)cc2F)c1Cl`, the “thermal shift delta Tm” value is reported as 2.79 °C.
For `COc1ccc(/C=C/C(=O)C2(C(=O)/C=C/c3ccc(OC)c(OC)c3)CCCCC2)cc1OC`, the “thermal shift delta Tm” value was 0.14 °C.
For `CC(C)CC(=O)Nc1n[nH]c2c1CN(C(=O)C1CCN(C)CC1)C2(C)C`, the “thermal shift delta Tm” value was 0.59 °C.
